“And” between values parts separate entries of the source, which are not always exact repeats. Identical values can stand only once. More than one record can exist for a structure, and the calls need not agree. The source made the active and inactive calls. The calls were made as follows: active = hit-call score of the fitted dose curve at least 0.9, where 1 is the maximum; inactive = score below 0.9.

A short description of this assay: APR_HepG2_MitoMass_24hr: Apredica 24-hour HepG2 Assay for Mitochondrial Mass (AID 2282912). As to conditions: high-content imaging, actives raise or lower the signal. The method, then: APR_HepG2_24hr is a cell-based, multiplexed-readout assay that uses HepG2, a human liver cell line, with measurements taken at 24 hours after chemical dosing in a 384-well plate.APR_HepG2_MitoMass_24hr is one of 10 assay component(s) measured or calculated from the APR_HepG2_24hr assay. It is designed to make measurements of cell phenotype, a form of morphology reporter, as detected with fluorescence intensity signals by HCS Fluorescent Imaging technology.Data from the assay component APR_HepG2_MitoMass_24hr was analyzed into 1 assay endpoint. This assay endpoint, APR_HepG2_MitoMass_24hr, was analyzed with bidirectional fitting relative to DMSO as the negative control and baseline of activity. Using a type of morphology reporter, gain or loss-of-signal activity can be used to understand changes in the signaling. Furthermore, this assay endpoint can be referred to as a primary readout, because this assay has produced multiple assay endpoints where this one serves a signaling function. To generalize the intended target to other relatable targets, this assay endpoint is annotated to the cell morphology intended target family, where the subfamily is organelle conformation.
Cells were treated with dimethyl sulfoxide (DMSO) as a solvent control at a final concentration of 0.5% v/v or with compounds in DMSO with a resulting final DMSO concentration of 0.5% v/v. Compound treatment was done at concentrations of 0.39, 0.78, 1.56, 3.12, 6.24, 12.5, 25, 50, 100, and 200 uM in duplicate on each plate. Cells were treated with compounds for 1, 24, or 72 hr. Carbonyl […] m-chloro-phenylhydrazone (CCCP) and taxol were used as positive controls for mitochondrial function and cytoskeletal stability, respectively; DMSO served as the negative control for this experiment. Cells were fixed by the direct addition of 50 uL formaldehyde in Hank's Balanced Salt Solution (HBSS) to a final concentration of 3.7%. After incubation in the fixation medium for 30 min at room temperature (293-298 K), cells were rinsed twice with HBSS and treated with cell permeabilization buffer (16 uL of 0.5% Triton X-100) for 10 min at room temperature (293-298 K) before labeling. For mitochondrial membrane potential and mitochondrial measurements, pre-fixed cells were incubated with 50 uL of MitoTracker Red CMXRos (Invitrogen) at a concentration of 250 nM for 30 min before fixation. In the remaining cases, post-fixed cells were labeled by incubation with a multiplexed mixture of primary antibodies in HBSS for 60 min at room temperature (293-298 K) to detect immunoreactivity of c-Jun (1:500), phospho-histone H3 (1:100), phospho-histone H2A.x (1:200), p53 (1:400), alpha-tubulin (1:200) and Hoechst 33342 (2 ug/mL). Cells were labeled for multiplexed imaging on two separate plates: a) Hoechst 33342, MitoTracker Red, phospho-histone H3, and alpha-tubulin, and b) Hoechst 33342, phospho-histone H2A.x, and c-Jun. A final rinse with HBSS (50 uL) was performed before analysis. The primary and secondary antibodies for the proteins were phospho-histone H3 (rabbit anti-phospho-histone H3 and FITC-donkey anti-rabbit IgG), phospho-histone H2A.x (mouse anti-phospho-histone H2A.x and FITC-donkey anti-mouse IgG), c-Jun (rabbit anti-phospho-c-Jun and Cy3-donkey anti-rabbit IgG), p53 (sheep anti-p53 and Cy5-donkey anti-sheep IgG), alpha-tubulin (mouse anti-alpha-tubulin and Cy5-donkey anti-mouse IgG). These antibodies are available as the CellCiphr HepG2 assay kit (Millipore).Digital images of each well were captured using a Cellomics ArrayScan VTI (Thermo Scientific Cellomics) (0.8 NA objective, 0.63x optical coupler, and XF-93 filter set) at 20x magnification. The images were acquired using the autofocus feature of the ArrayScan instrument, which entails the following steps. First, the camera focuses on channel 1 (Hoechst 33342), where nuclei are identified. Second, a Z offset of 1 um is used for capturing mitochondria (MitoTracker Red). […]
For the molecule `O=C(O)CCCOc1ccc(Cl)cc1Cl`, the call was inactive.

As to `CC(C)OC(=O)Nc1cccc(Cl)c1`, the result was inactive.

For `COP(=S)(OC)Oc1ccc(SC)c(C)c1`, the outcome was inactive.

For `COC(=O)c1ccccc1S(=O)(=O)NC(=O)Nc1nc(C)nc(OC)n1`, the outcome was inactive.

On to `OCCOc1ccccc1`, for which the result was inactive.

Turning to `O=C(NC(=O)c1c(F)cccc1F)Nc1ccc(OC(F)(F)C(F)OC(F)(F)F)c(Cl)c1` (stereo not given), the molecule was called inactive.

Regarding `Cc1[nH]c(=O)n(C(C)(C)C)c(=O)c1Cl`, the result was inactive.

`CC(C)(C)C(O)C(Oc1ccc(Cl)cc1)n1cncn1` (stereo not given): the outcome was inactive.

`COC(=O)c1ccccc1CS(=O)(=O)NC(=O)Nc1nc(OC)cc(OC)n1`: the molecule was classed as inactive.

Consider `N#Cc1c(Cl)c(Cl)c(Cl)c(C#N)c1Cl`, for which the result was inactive.

`O=C(Nc1ccccc1)Nc1cnns1`: the molecule was classed as inactive.

Regarding `COP(=S)(OC)Oc1ccc([N+](=O)[O-])cc1`, the result was inactive.

Regarding `CNC(=O)/C=C(\C)OP(=O)(OC)OC`, the result was inactive.

As for `CCC(C)(NC(=O)c1cc(Cl)c(C)c(Cl)c1)C(=O)CCl` (stereo not given), the call was inactive.

In the case of `Cc1cc(C)nc(NC(=O)NS(=O)(=O)c2ccccc2C(=O)OC2COC2)n1`, the outcome was inactive.

For the molecule `O=[N+]([O-])/N=C1\NCCN1Cc1ccc(Cl)nc1`, the molecule was called inactive.

On to `O=C(O)COc1ccc(Cl)cc1Cl`, for which the result was inactive.

On to `CCOC1Oc2ccc(OS(C)(=O)=O)cc2C1(C)C` (stereo not given), for which the molecule was called inactive.

Turning to `Oc1ccc(Cl)cc1Cc1ccccc1`, the molecule was called inactive; the AC50 (in general, the midpoint of the concentration-response curve, whichever way the signal moves) was 47.2 µM (active) and 157 µM (active) and 159 µM (active).

Consider `ClC1C(Cl)C(Cl)C(Cl)C(Cl)C1Cl` (stereo not given), for which the call was inactive.

In the case of `CC(C)(C)C(O)/C(=C\c1ccc(Cl)cc1Cl)n1cncn1` (stereo not given), the outcome was inactive.

`CC[C@H](C)[C@H]1O[C@]2(C=C[C@@H]1C)C[C@@H]1C[C@@H](C/C=C(\C)[C@@H](O[C@H]3C[C@H](OC)[C@@H](O[C@H]4C[C@H](OC)[C@@H](O)[C@H](C)O4)[C@H](C)O3)[C@@H](C)/C=C/C=C3\CO[C@@H]4[C@H](O)C(C)=C[C@@H](C(=O)O1)[C@]34O)O2` (tested in a mixture with another compound): the AC50 is 114 µM (active).

`CNC(=O)CSP(=S)(OC)OC`: the call was inactive.

As to `O=C(O)C(F)(F)C(F)(F)C(F)(F)C(F)(F)C(F)(F)C(F)(F)C(F)(F)F`, the result was inactive.

On to `CCCN(CCC)c1c([N+](=O)[O-])cc(C(F)(F)F)cc1[N+](=O)[O-]`, for which the result was inactive.

On to `CCc1ccc(C(=O)NN(C(=O)c2cc(C)cc(C)c2)C(C)(C)C)cc1`, for which the outcome was inactive.

As to `C[C@H]1[C@H](c2ccc(Cl)cc2)SC(=O)N1C(=O)NC1CCCCC1`, the outcome was inactive.

`COc1cc(OC)nc(NC(=O)NS(=O)(=O)c2cc(NC=O)ccc2C(=O)N(C)C)n1`: the molecule was classed as inactive.

Take `COP(=O)(OC)OC=C(Cl)Cl`: the outcome was inactive.

Regarding `CNC(=O)Oc1cccc(N=CN(C)C)c1`, the result was inactive.

Turning to `CC(C)N(C(=O)COc1nnc(C(F)(F)F)s1)c1ccc(F)cc1`, the call was inactive.

Take `CCC(C)(C)C(=O)OC1=C(c2ccc(Cl)cc2Cl)C(=O)OC12CCCCC2`: the molecule was classed as inactive.

Take `CCC(C)Nc1c([N+](=O)[O-])cc(C(C)(C)C)cc1[N+](=O)[O-]` (stereo not given): the outcome was inactive.

Regarding `CCN(CC)C(=O)SCc1ccc(Cl)cc1`, the molecule was classed as inactive.

Regarding `CN1CSC(=S)N(C)C1`, the call was inactive.

For the molecule `CCOCN(C(=O)CCl)c1c(C)cccc1CC`, the AC50 is 65.1 µM (active).

For `CC1(c2ccc(Oc3ccccc3)cc2)OC(=O)N(Nc2ccccc2)C1=O` (stereo not given), the molecule was called inactive.

In the case of `O=S1OCC2C(CO1)C1(Cl)C(Cl)=C(Cl)C2(Cl)C1(Cl)Cl` (stereo not given), the molecule was called inactive.

Regarding `N#CN`, the molecule was classed as inactive.

The record behind these values is PubChem BioAssay (EPA / NIEHS).
